From PubChem BioAssay
IP6K1 inhibitor: Primary qHTS assay for small molecule inhibitors of Inositol hexaphosphate kinase 1 (IP6K1) | IP6K1 kinase, ADP-Glo luminescence, 2 h; stronger effect = lower value | activity change, % (series mostly up to about 58 µM) | 140,000 tested, 0.81% active | AID 1645851, 2021; in the data active means activity change below about -25%; further: on the % scale 0 is the no-effect control and ±100 the full control effect
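ADP-Glo luminescence measures ADP made by human IP6K1 during a 2 h RT reaction with ATP/IP6 (mix at 1.3 mM/130 uM); top library doses 57.5 and 19.1 uM final.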
KDM5B inhibitor: Primary screen for KDM5B Histone Demethylases FDH-coupled qHTS; KDM5B demethylase, FDH-coupled NADH fluorescence (FDH is formaldehyde dehydrogenase); 220,000 tested, 2.6% active; Lysine-specific demethylase 5B (Homo sapiens), Q9UGL1; Potency, µM (titrated, usually from 57.7 µM), usual class: inhibitors; active means well fitted inhibition curve with a large enough effect; inconclusive means small, poorly fitted or top-dose-only effect; inactive means no such curve, though single readings can be large or run the other way; further: potency means the concentration at half of the fitted maximal effect; 0% is about no effect; nearly all actives have a fitted effect of over 70% in size
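Inhibition is measured as reduced NADH fluorescence generation from FDH coupling to formaldehyde release. Truncated KDM5BΔAP at 200 nM final acts on H3K4me3 peptide (12.5 µM in substrate mix) in pH 7.5 HEPES buffer with Tween-20, 30 min, room temperature.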
* hit, by the source's call; i = inactive; ? = inconclusive; · = no result shown. This is a sample that favours compounds with a hit; in the whole collection about 2.8% have one here.

SMILES	IP6K1 inhibitor	KDM5B inhibitor
O=C(Nc1ccccc1C(=O)OCC(=O)N1CCC(Cc2ccccc2)CC1)c1ccco1	·	i
O=C(c1cccc(O)c1)N1CC(COc2ccccc2)C2(C1)CN(C(=O)c1cn[nH]c1)C2 (stereo not drawn)	5	i
O=c1cc(-c2cccnc2)oc2c(-c3cn[nH]c3)nccc12	-18	?
Cc1ccc(NC(=O)N2Cc3[nH]cnc3C[C@H]2c2nc(-c3ccc(Cl)cc3)no2)cc1	-2	?
COc1ccc(NC(=O)CN2C(=O)NC3(CCS(=O)(=O)CC3)C2=O)cc1Cl	8	i
O=C(NCc1ccccn1)C1CCCN(C2CCN(C(=O)Cn3cnnn3)CC2)C1 (stereo not drawn)	6	i
COc1ccc(Cc2nc3nccc(-c4cccnc4)n3n2)cc1	-11	i
Cc1ccc(-c2ccc3nnc(CNC(=O)c4cc(F)ccc4F)n3n2)cc1	8	25µM*
O=C(C1CCCC1)N1CCC(n2c(=O)[nH]c3ccccc32)CC1	-14	·
O=C(Nc1cnc(-c2cccc(Cl)c2)nc1)c1cc(F)cc(F)c1	4	25µM*
c1cc(-c2noc([C@@H]3CCCN3C3CCC3)n2)cc(N2CCOCC2)n1	-9	35µM*
COc1cccc(-c2ccc(C(=O)N3CCC(NC(=O)C4CC4)CC3)cc2)c1	1	·
O=C(Cc1c[nH]c2ncc(-c3cccnc3)cc12)NC1CCOCC1	-21	i
Cc1c(-c2ccccc2F)[nH]c2ccc(CNC(=O)CCc3cnccn3)cc12	2	13µM*
O=C(Nc1cccc2[nH]ccc12)C(=O)NC1CCCCC1	·	i
O=C(c1ccncc1)N1CCCC2(CN[S+](=O)([O-])c3cccnc3N2)C1 (stereo not drawn)	2	·
O=C1CCCCC(CNC(=O)c2ccccc2F)N1 (stereo not drawn)	-19	i
Cc1ccc(C)c(OCC(O)Cn2nc(C(N)=O)c3ccccc3c2=O)c1C (stereo not drawn)	·	i
COc1ncccc1-c1nc2cc(C(=O)NCc3ccc(F)cc3)ccc2o1	26	·
O=C(Nc1nn(Cc2ccccc2)c2cccc(N3CCOCC3)c12)C1CCC1	-4	25µM*
Cc1ccc(/C(O)=C2\C(=O)C(=O)N(c3nnc(C)s3)C2c2ccc(C)cc2)cc1 (stereo not drawn)	·	i
CC(OC(=O)c1ccc(CCNS(C)(=O)=O)cc1)C(=O)N1CCCC1 (stereo not drawn)	·	i
c1cc(-c2ccnc3nc(C4CCC4)nn23)ccn1	-13	28µM*
COc1ccc2nc(CO[C@H]3CN(Cc4cccnc4)C[C@H]3F)[nH]c2c1	-5	i
C[S+](=O)([O-])c1cccc(-c2nccc3c(=O)cc(N4CCOCC4)oc23)c1	-1	28µM*
SMILES	IP6K1 inhibitor	KDM5B inhibitor
Cn1cc(-c2nc(N3CCOCC3)cc3c2CN(CC2CC2)C3=O)cn1	10	i
CCOc1ccc(S(=O)(=O)Nc2ccc(-c3cn4ccc(C)nc4n3)cc2)cc1	·	i
CC1(COc2ccccc2)COc2ccc(C(=O)NC3CCC(O)CC3)cc2N1 (stereo not drawn)	1	32µM*
O=C(NCCc1cnc[nH]1)c1ccc2nc(-c3ccc(F)cc3)cn2c1	10	32µM*
O=C(NCCN1CCCC1)c1cc2cn(C3CC3)cc2s1	3	10µM*
O=C(Cc1ccc(NC(=O)N2CCCCc3ccccc32)cc1)NCc1cccc(Br)c1	-1	i
COc1cc2c(cc1OC)C(C[C@H]1CN(C(=O)Nc3ccc(Cl)cc3)CC[C@H]1CC(=O)O)=NCC2	13	28µM*
COc1ccc2c(c1)CCN=C2C[C@H]1CN(C(=O)c2cccc(F)c2)CC[C@H]1CC(=O)O	10	?
CCC1(O)CCC12CCN(C(=O)c1ccc(OC)cc1)CC2 (stereo not drawn)	17	·
O=C1CC(Cc2ccccc2)C(=O)N1c1ccc2ccccc2n1 (stereo not drawn)	·	i
Cc1noc(C)c1-c1cc2c(cc(C)n2CCN(C)C)c(Nc2ccn(C)n2)n1	-3	i
CC1(COc2ccccc2)COc2ccc(C(=O)NCc3ccco3)cc2N1 (stereo not drawn)	-3	?
COc1ccccc1N1CCN(Cc2ccc(=O)n(C)c2)CC1	-4	i
Cn1c2c(c3ccccc31)CN(C(=O)Nc1ccccc1)CC2	-5	22µM*
O=C(CCc1ccccc1)NC1CCN(c2nnc3ccccn23)CC1	20	25µM*
Cc1ccc(C)c([S+](=O)([O-])c2nnn3c2nc(N2CCC(F)CC2)c2ccccc23)c1	5	79µM*
O=C(NCC1CC1)c1ccc2nccn2c1	14	·
CCOc1ccc(-c2cc3c(=O)n(CCNC(=O)Cc4cccc(F)c4)ccn3n2)cc1	-9	?
Cc1cc2cc(-c3c(C)noc3C)nc(-c3ccc([S+](C)(=O)[O-])cc3)c2o1	-18	35µM*
CCOc1ccc(-c2cc3c(=O)n(CCNC(=O)c4ccc(OC)cc4)ccn3n2)cc1	2	?
O=C1CC(c2noc(-c3ccccc3F)n2)CN1C1CCCCC1 (stereo not drawn)	4	i
CCc1noc(-c2ccn3c(CNC(=O)C4CCCC4)nnc3c2)n1	40	i
O=C(Nc1ccc(F)cc1F)N1CC(c2nnc(-c3ccncc3)o2)C2(CCOCC2)C1 (stereo not drawn)	15	i
Cc1ccc(-n2nc(-c3c(C)nc4scc(CC(=O)NCc5ccco5)n4c3=O)cc2C)cc1	-13	?
Cn1c(=O)c2cc(S(=O)(=O)NC(Cc3ccccc3)C(=O)Nc3ccc(F)cc3)ccc2n(C)c1=O (stereo not drawn)	11	?
SMILES	IP6K1 inhibitor	KDM5B inhibitor
COc1nccnc1NC1CCN(C(=O)c2cccs2)CC1	12	25µM*
O=C(Cc1c[nH]c2ncc(-c3cccnc3)cc12)NC1CC1	-11	i
CC1(CCCCN2CCOCC2)COc2ccc(C(=O)Nc3ccc4[nH]ccc4c3)cc2N1 (stereo not drawn)	2	i
CC(C)(C)c1ccc(C(=O)Nc2cccc(C#N)c2)cc1Br	·	i
O=C1CC2CCN(Cc3c(F)cccc3Cl)CC2CCN1 (stereo not drawn)	-6	i
COCCNc1ncccc1-c1noc([C@@H]2CCCN2Cc2cc(OC)c(OC)c(OC)c2)n1	12	32µM*
CCOc1ccccc1NC(=O)C(C)n1nnc2sc3c(c2c1=O)CCCC3 (stereo not drawn)	46	i
COc1ccccc1CN1CCc2nc(C(=O)Nc3ccccc3)oc2CC1	-2	?
O=C(Nc1nn(-c2cccc(F)c2)c2cccc(N3CCOCC3)c12)C1CCC1	0	32µM*
O=c1[nH]cccc1NS(=O)(=O)c1ccc(F)c(F)c1	·	i
COc1ccccc1-n1nc(-c2c(C)nc3scc(CC(=O)NCc4ccco4)n3c2=O)cc1C	19	28µM*
CCOc1ccccc1C(=O)NCc1nnc2ccc(-c3ccc(C)c(C)c3)nn12	3	32µM*
O=C(Cn1ccn2nc(-c3ccc(F)cc3)c(CO)c2c1=O)NCc1ccccc1Cl	3	28µM*
O=C(NCc1ccc(F)cc1)Nc1c(NC2CCCC2)c2ccccc2oc1=O	·	i
CCN1CCN(C(=O)CN(c2cccc(C(F)(F)F)c2)S(C)(=O)=O)CC1	·	i
